Bioassay records as filed in PubChem BioAssay.
Mtb BioA inh: M. tuberculosis BioA enzyme inhibitors, primary screen, biochemical, plate reader, single point, HTS. 7,8-diaminopelargonic acid synthase BioA (Mycobacterium tuberculosis). purified M. tuberculosis BioA enzyme. inhibition, % at 9.99 µM. AID 602481, 2012. actives 0.096% (n = 360,000); in the data active means inhibition above about 40%
Mtb hypoxia rep: PubChem AID 1159583 | M. tuberculosis hypoxia-regulated fluorescent reporter, fluorescence | fluorescence inhibition, % (no concentration beside the values) | actives 0.1% (n = 300,000); in the data active means fluorescence inhibition mostly above about 23%, no sharp cut-off; inactive means mostly below about 17%
FadD28 FP inh: inhibitors of FadD28 bisubstrate probe binding, primary screen, biochemical, fluorescence polarization, single point. inhibition, % at 12.5 µM. AID 588549, 2011. Mycobacterium tuberculosis FadD28 fatty-acid-AMP ligase. actives 0.22% (n = 360,000); in the data active means inhibition above about 8.5%, passing the limit was not always enough
GDH-TPI counter-1: GDH-TPI coupling enzyme inhibitors, primary screen, artefact control for M. tuberculosis FBA inhibitor project, biochemical, absorbance, full deck; GDH-TPI coupled enzyme counterscreen, NADH absorbance; inhibition, % at 4.8 µM; actives 1.2% (n = 360,000); in the data active means inhibition above about 30%;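 further: 0% = DMSO wells and 100% = wells lacking the enzyme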
Mtb FBA inh: Mtb FBA enzyme inhibitors, primary screen, biochemical, fluorescence, strain H37Rv; purified M. tuberculosis FBA, fluorescence read-out; inhibition, % at 1 µM; actives 2.3% (n = 360,000); AID 588726, 2011;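 further: 0% = vehicle and 100% = reference inhibitor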
Target sequence (P9WQA3 whole entry, looked up): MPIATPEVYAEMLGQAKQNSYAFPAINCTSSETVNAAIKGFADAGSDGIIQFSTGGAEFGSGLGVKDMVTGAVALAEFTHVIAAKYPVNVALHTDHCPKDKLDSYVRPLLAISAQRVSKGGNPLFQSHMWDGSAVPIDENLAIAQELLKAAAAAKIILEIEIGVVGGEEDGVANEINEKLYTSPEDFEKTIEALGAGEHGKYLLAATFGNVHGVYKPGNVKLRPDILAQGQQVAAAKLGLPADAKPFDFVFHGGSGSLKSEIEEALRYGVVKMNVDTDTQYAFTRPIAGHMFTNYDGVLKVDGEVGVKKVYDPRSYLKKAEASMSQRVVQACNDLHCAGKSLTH
Mtb FBA confirm: M. tuberculosis aldolase blockers, biochemical, fluorescence, strain H37Rv, confirmation. purified M. tuberculosis FBA, fluorescence read-out. inhibition, % at 1 µM. shares compounds with Mtb FBA inh. AID 651616, 2012. actives 78% (n = 5,600);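 further: 0% = vehicle wells and 100% = reference inhibitor wells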
GDH-TPI counter-2: GDH-TPI coupling enzyme inhibitors, artefact control for M. tuberculosis FBA inhibitor project, biochemical, fluorescence, high throughput; shares compounds with Mtb FBA inh; GDH-TPI coupled enzyme counterscreen; inhibition, % at 1 µM; actives 81% (n = 5,600); AID 652141, 2013; in the data active means inhibition above about 10%
GDH-TPI DR: GDH-TPI coupling enzyme inhibitors, dose response, artefact control for M. tuberculosis FBA inhibitor project, biochemical, fluorescence, IC50; shares compounds with Mtb FBA inh; GDH-TPI coupled enzyme assay, artifact counterscreen; IC50, µM; actives 79% (n = 170); AID 652145, 2013; call rule not given here
The depositor's hits bear a star. A selection: hits, their analogues and other compounds. The true share with any hit is near 2.9%. Unless noted, no stated cut-off is given here; in the data, active means inhibition above about 27%; inactive means the rest.

COC(=O)Cc1c(C)c2ccc(OCC(=O)N3CCC(C)CC3)c(C)c2oc1=O was read as Mtb BioA inh 1, Mtb hypoxia rep 2, FadD28 FP inh 0, GDH-TPI counter-1 19, Mtb FBA inh 84*, Mtb FBA confirm 54* and GDH-TPI counter-2 50*.
`CC(=O)Nc1cc(-c2cccc(F)c2)cn2c(-c3ccc(S(C)(=O)=O)cc3)cnc12` gave Mtb BioA inh 1, FadD28 FP inh -2, GDH-TPI counter-1 13, Mtb FBA inh 71*, Mtb FBA confirm active and GDH-TPI counter-2 active.
Screening O=C(C[C@@H]1CC[C@@H](NS(=O)(=O)c2cccc(F)c2)[C@H](CO)O1)NCc1ccc2c(c1)OCO2 returned Mtb BioA inh -1.
For C[C@@H]1CN([C@H](C)CO)C(=O)c2cc(NS(=O)(=O)c3ccccc3)ccc2O[C@H]1CN(C)C the results were Mtb BioA inh -2.
Screening C[C@@H]1CN([C@H](C)CO)C(=O)c2cc(NC(=O)Cc3ccccc3)ccc2O[C@@H]1CN(C)S(=O)(=O)c1ccc(F)cc1 returned Mtb BioA inh -2.
CCOc1ccc(C2C(C(=O)OC)=CN(C(C)c3ccccc3)C=C2C(=O)OC)cc1 (stereo not drawn) was read as Mtb BioA inh -1, Mtb hypoxia rep -6, FadD28 FP inh -1, GDH-TPI counter-1 -4, Mtb FBA inh 71*, Mtb FBA confirm active and GDH-TPI counter-2 active.
`O=C(N=Nc1c(O)[nH]c2ccc(F)cc12)C1COc2ccccc2O1` (stereo not drawn) gave Mtb BioA inh 0, Mtb hypoxia rep 7, FadD28 FP inh -2, GDH-TPI counter-1 14, Mtb FBA inh 38*, Mtb FBA confirm 131* and GDH-TPI counter-2 104*.
`COc1ccc(S(=O)(=O)N(C)C[C@@H]2OCCCC[C@@H](C)Oc3ccc(NC(=O)CCCCCC(=O)Nc4ccccc4N)cc3C(=O)N([C@H](C)CO)C[C@@H]2C)cc1` gave Mtb BioA inh 3.
Screening Cn1nc(-c2ccccc2)c2cc(C(=O)O)sc21 returned Mtb BioA inh -1, Mtb hypoxia rep 7, FadD28 FP inh -3, GDH-TPI counter-1 8, Mtb FBA inh 49*, Mtb FBA confirm 1 and GDH-TPI counter-2 0.
For COc1cc2nc(SCC(=O)NCCc3ccccc3)n(Cc3ccco3)c(=O)c2cc1OC the results were Mtb BioA inh -1, Mtb hypoxia rep -1, FadD28 FP inh -5, GDH-TPI counter-1 2 and Mtb FBA inh 0.
Screening COc1ccc(-c2cnc3c(c2)CCC3(C#N)C#N)cc1 returned Mtb BioA inh -2, Mtb hypoxia rep 17, FadD28 FP inh -2, GDH-TPI counter-1 7, Mtb FBA inh 58*, Mtb FBA confirm 50* and GDH-TPI counter-2 33*.
`COc1ccccc1-c1c(C#N)c(N)nc2c1CCc1ccccc1-2` gave Mtb hypoxia rep 17, FadD28 FP inh -2, GDH-TPI counter-1 12, Mtb FBA inh 42*, Mtb FBA confirm active and GDH-TPI counter-2 active.
Screening NC(=O)C1CCN(C(=O)CCC(=O)c2ccc(F)cc2)CC1 returned Mtb BioA inh -1, Mtb hypoxia rep 17, FadD28 FP inh -1, GDH-TPI counter-1 -3, Mtb FBA inh 53*, Mtb FBA confirm 136* and GDH-TPI counter-2 128*.
For CCCCNC(=O)c1c(N)n(Cc2ccc3c(c2)OCO3)c2nc3ccccc3nc12 the results were Mtb BioA inh -1, Mtb hypoxia rep 1, FadD28 FP inh 2, GDH-TPI counter-1 18, Mtb FBA inh 30*, Mtb FBA confirm 65* and GDH-TPI counter-2 55*.
Screening C=CCOc1ccc(C=NNC(=O)c2cc3c(OC)cc(OC)cc3[nH]2)cc1 returned Mtb hypoxia rep 0.
CCn1c(=O)c2cc(C(=O)N(C)c3ccccc3F)sc2c2ccccc21 was read as Mtb BioA inh -2, Mtb hypoxia rep 13, FadD28 FP inh -16, GDH-TPI counter-1 14 and Mtb FBA inh 2.
Cc1ccc(C(=O)Nc2nnc(C)s2)o1 was read as Mtb hypoxia rep 6, FadD28 FP inh -3, GDH-TPI counter-1 22 and Mtb FBA inh -1.
For Cc1cc(N2CCN(C)CC2)nc2ccc(NC(=O)CCC(=O)NCc3ccco3)cc12 the results were Mtb BioA inh 1, Mtb hypoxia rep -21, FadD28 FP inh -1, GDH-TPI counter-1 5, Mtb FBA inh 32*, Mtb FBA confirm 68* and GDH-TPI counter-2 69*.
CC(Oc1ccc2c(c1)c1ccnc3c4ccccc4c(=O)n2c13)C(=O)NCCN1CCOCC1 (stereo not drawn) was read as Mtb BioA inh 1, FadD28 FP inh -9, GDH-TPI counter-1 15, Mtb FBA inh 44*, Mtb FBA confirm 136* and GDH-TPI counter-2 117*.
For COc1ccc(-c2cc3ccc(OC)cc3cn2)cc1 the results were Mtb BioA inh 1, Mtb hypoxia rep 20, FadD28 FP inh -1, GDH-TPI counter-1 1, Mtb FBA inh 46*, Mtb FBA confirm 0 and GDH-TPI counter-2 -3.
O=c1oc(-c2ccc(O)c(O)c2)cc2cccc(O)c12 was read as Mtb BioA inh 1, FadD28 FP inh 2, GDH-TPI counter-1 13 and Mtb FBA inh -1.
For CC=CC=NNc1nc(C)cc(=O)[nH]1 the results were Mtb hypoxia rep 0.
Screening CCC(NC(=O)Cc1c(C)c2c(cc(C)c3c(C)c(C)oc32)oc1=O)C(=O)O (stereo not drawn) returned Mtb hypoxia rep 5, FadD28 FP inh -2, GDH-TPI counter-1 30, Mtb FBA inh 37*, Mtb FBA confirm 193* and GDH-TPI counter-2 179*.
For Cc1cc(OC(C)C(=O)NCc2ccncc2)c2c(C)c(C)c(=O)oc2c1 (stereo not drawn) the results were Mtb BioA inh 0, Mtb hypoxia rep 4, FadD28 FP inh 0, GDH-TPI counter-1 7, Mtb FBA inh 103*, Mtb FBA confirm 57* and GDH-TPI counter-2 49*.
